Assay results: PubChem BioAssay (NCI)
This is part of a sample that, as a whole, favours compounds with a hit. Of some 79,000 tested, about 15% had one in any assay. No stated cut-off is given here; in the data, active means growth inhibition above about 70%; inactive means the rest.

Key:
[1] = NCI Yeast Anticancer Drug Screen. Data for the rad50 strain (AID 155);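 further: 0% = growth of vehicle-only cultures of the same strain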; details: S. cerevisiae rad50 strain growth inhibition; at 50.0 µM; active compounds read high
Outline: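 Vehicle-treated cultures provide the reference for the growth inhibition reported for compound-exposed, repair-deficient yeast.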

[2] = NCI Yeast Anticancer Drug Screen. Data for the mec2-1 strain (AID 157); details: S. cerevisiae mec2-1 strain, at 50.0 µM, active compounds read high
Outline: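 Strain: mec2-1 (DNA repair/cell cycle alteration). Compound exposure, then growth measured; inhibition expressed relative to vehicle.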

[3] = NCI Yeast Anticancer Drug Screen. Data for the sgs1 mgt1 strain (AID 161);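 further: 0% = growth of cultures given vehicle only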; details: S. cerevisiae sgs1 mgt1 strain, at 50.0 µM, active compounds read high
Outline: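 Test agents were incubated with a DNA-repair-mutant yeast strain. Growth was then read and compared against vehicle-treated controls.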

[4] = NCI Yeast Anticancer Drug Screen. Data for the cln2 rad14 strain (AID 165);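 further: 0% = growth equal to vehicle treated cultures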; details: S. cerevisiae cln2 rad14 strain, at 50.0 µM, active compounds read high
Outline: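 Compounds are applied to the cln2 rad14 yeast strain, and growth is then compared with that of vehicle-treated cultures to give inhibition.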

[5] = NCI Yeast Anticancer Drug Screen. Data for the bub3 strain (AID 167); details: S. cerevisiae bub3 mutant strain, at 50.0 µM, active compounds read high
Outline: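 Mutant yeast screening strain plus compound; vehicle-treated cultures serve as the 0% inhibition reference.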

[6] = NCI Yeast Anticancer Drug Screen. Data for the mlh1 rad18 strain (AID 175); details: S. cerevisiae mlh1 rad18 strain growth inhibition; at 50.0 µM; active compounds read high
Outline: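 Read-out is yeast growth inhibition, calculated against vehicle-only controls. The compound was applied to a strain engineered with DNA damage repair alterations.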

Measured: growth inhibition

Oc1c(C(O)N2CCOCC2)cc(C(O)N2CCOCC2)c(O)c1O (stereo not drawn) (tested in a mixture with another compound)
inactive: [1] -3.3% | [2] -11.1% | [3] -17% | [4] -16.2% | [5] -3.15% | [6] 9.75%

CCOC(=O)C(C)(OCC)OCC
inactive: [1] -13.4% | [2] -13.2% | [3] -17.2% | [4] -8.55% | [5] -0.3% | [6] 11.9%

CN(C)CCCN
inactive: [1] -11.3% | [2] -4.4% | [3] 3% | [4] -30.8% | [5] 5.7% | [6] 1.5%

CCOC(=O)C(=O)Cc1cnccn1
inactive: [1] -25.2% | [2] -12.7% | [3] -11.8% | [4] -0.9% | [5] -17.8% | [6] -2.65%

CCCc1nc2ccccc2c(=O)n1/N=C/c1ccc(Cl)cc1
inactive: [1] 0.5% | [2] 7.3% | [3] -0.4% | [4] 5.7% | [5] 0.9% | [6] 7.95%

CC1(C)CC(=O)C(/C(=N/NC(=S)NN)C(=O)Nc2nc3ccc([N+](=O)[O-])cc3s2)C(=O)C1
inactive: [1] 35.8% | [2] 20.2% | [3] -15.2% | [4] -26.9% | [5] 1% | [6] 16.4%

O=C1CCC(CC2CCCCC2)CC1
inactive: [1] -6.7% | [2] -3.95% | [3] -2.8% | [4] -58.6% | [5] -17.7% | [6] -12.2%

CC(=[N-])CC(C)=O.O=C(CC(=Nc1ccccc1)c1ccccc1)c1ccccc1.[Cu+]
inactive: [1] -21.2% | [2] -7.5% | [3] 1.6% | [4] 29.3% | [5] -3.45% | [6] 16.2%

CCO/N=C(\C(=O)NO)c1ccccc1
inactive: [1] -6.35% | [2] 1.6% | [3] 1.5% | [4] -24.4% | [5] -1.9% | [6] 13.2%

O=C1c2ccc([N+](=O)[O-])cc2C(=O)N1CC(F)(F)F
inactive: [1] -0.9% | [2] 8.35% | [3] 10.6% | [4] 14.8% | [5] -3% | [6] 3.8%

COC1CCC(C(C)=O)C(C#N)(C#N)C1(C#N)C#N (stereo not drawn)
inactive: [1] -6.3% | [2] -1.25% | [3] -12.1% | [4] -4.95% | [5] -12.5% | [6] -13.8%

OCCN(/N=C\c1ccc2ccccc2c1)C1=NCCN1
inactive: [1] 15.3% | [2] 6.25% | [3] -22.1% | [4] -28.2% | [5] -2.5% | [6] 5.2%

CN(C)CC(C)(C)C(=O)c1ccc(F)cc1
inactive: [1] 5.35% | [2] 5.8% | [3] -0.1% | [4] 3.55% | [5] 1.7% | [6] 12.3%

O=C(NNC(=O)c1ccc(Cl)c(Cl)c1)c1ccc(Cl)c(Cl)c1
inactive: [1] -37.9% | [2] -56.5% | [3] -25.1% | [4] 6.15% | [5] -16.4% | [6] -33.1%

O=S(=O)(SSS(=O)(=O)c1ccc(Cl)c(Cl)c1)c1ccc(Cl)c(Cl)c1
inactive: [1] 7.8% | [2] 4.05% | [3] 5.85% | [4] -3.45% | [5] 3.65% | [6] 11.7%

CN(C)c1nc(N(C)C)n2c(-c3ccccc3[N+](=O)[O-])nnc2n1
inactive: [1] 48.3% | [2] 18.4% | [3] 22% | [4] 23.4% | [5] 13.3% | [6] 33.4%

CCCNC(=S)N/N=C\C(C)=N\Nc1ccc(Cl)cc1
inactive: [1] 31.4% | [2] 16.2% | [3] 3.15% | [4] 36% | [5] 7.5% | [6] 17.2%

CC#CC(O)(C(=O)OC1CCC2CCC1N2C)C1CCCC1 (stereo not drawn)
inactive: [1] -25.5% | [2] -8.9% | [3] -23.3% | [4] 6.2% | [5] -3.4% | [6] -4.65%

COc1cc2c(NCCCCCCO[N+](=O)[O-])ncnc2c(OC)c1OC
inactive: [1] 26.6% | [2] -5.7% | [3] 40.8% | [4] 43.8% | [5] 39% | [6] 30.6%

Cc1ccc(S(=O)(=O)OCC23CCC(C4CC42)C2CC23)cc1 (stereo not drawn)
inactive: [1] -21.9% | [2] -28.5% | [3] -14.8% | [4] 4.2% | [5] -10.1% | [6] 10.4%

CCOc1ccccc1C1=CCCCCC1
inactive: [1] -0.65% | [2] -5% | [3] -9% | [4] -24.6% | [5] -10% | [6] 1.3%

CCCCCCCCCCCCCCCCCC(=O)OCC1OC(OC)C(NC(=O)N(CCCl)N=O)C(O)C1O (stereo not drawn)
inactive: [1] 16.3% | [2] -6.85% | [3] -4.8% | [4] 13.7% | [5] 21.4% | [6] 9.15%

CCN(CC)CCCCNc1ccnc(N)n1
inactive: [1] -8.65% | [2] -10.5% | [3] 2.7% | [4] -23.3% | [5] 18.2% | [6] 16%

COc1ccc(CCN2CCc3c(C)c(C#N)c4nc5ccccc5n4c32)cc1OC
inactive: [1] 5.75% | [2] 26% | [3] 28.5% | [4] 12.1% | [5] 52.4% | [6] 34.5%

COc1ccc(-c2cc(-c3ccc(Cl)cc3)on2)cc1
inactive: [1] -15.1% | [2] 11.2% | [3] -4.55% | [4] -35.8% | [5] 10.6% | [6] -11.4%

N=Cc1ccccc1O
inactive: [1] -3.3% | [2] -10.3% | [3] -4.8% | [4] 7.8% | [5] 2.9% | [6] 2.55%

O=C(O)C1CCC(C(=O)O)S1 (stereo not drawn)
inactive: [1] 1.85% | [2] -10.4% | [3] -0.85% | [4] -13.1% | [5] 9.9% | [6] 16.1%

CC(=O)Oc1cc(Cl)c(Cl)cc1Cl
inactive: [1] 19.9% | [2] 29.9% | [3] -5.65% | [4] -30.4% | [5] -16.4% | [6] -2.1%

O=[N+]([O-])c1cccc(/C=C/C=C/c2ccc(Cl)c(Cl)c2)c1
inactive: [1] 7.65% | [2] 9.3% | [3] 30.3% | [4] 3.65% | [5] 28.2% | [6] 4.1%

CCOC(=O)/C=C/C=C(\OCC)C1CCC2C3CC=C4CC(OC(C)=O)CCC4(C)C3CCC12C (stereo not drawn)
inactive: [1] -4% | [2] -0.35% | [3] 23.1% | [4] 19.4% | [5] -3.3% | [6] -2.55%

CCC1=CCN2CCC34c5cc(C6(C(=O)OC)CC7CC(CC)CN(CCc8c6[nH]c6ccccc86)C7)c(OC)cc5N(C)C3C(O)(C(=O)OC)C(OC(C)=O)C1C24 (stereo not drawn)
inactive: [1] 0.2% | [2] 9.25% | [3] -3.95% | [4] 3.95% | [5] -1.55% | [6] 10.6%

C=CCCCCCC(O)C(O)C/C=C\C/C=C\CC (stereo not drawn)
inactive: [1] 18.4% | [2] 4.6% | [3] 22.8% | [4] -1.35% | [5] 15.5% | [6] 27.2%

CCC(=S)Nc1ccc(Cl)cc1
inactive: [1] -1.9% | [2] -44.6% | [3] -34.5% | [4] -21.2% | [5] -36.9% | [6] -35.4%

C/C(=C\C(N)=O)C(C)(C)C
inactive: [1] 4.15% | [2] -2.25% | [3] 9.35% | [4] 10.3% | [5] 21.9% | [6] -41.1%

CC(C(=O)c1ccccc1)C(=O)c1ccccc1
inactive: [1] -2.7% | [2] -13% | [3] -7.9% | [4] -9.95% | [5] -5.8% | [6] -1.65%

CNC(=O)Nc1ccccc1
inactive: [1] 27.4% | [2] -0.55% | [3] -12.1% | [4] 16.9% | [5] -21.9% | [6] 7.6%

O=C(/C=N/O)Nc1cccc(Cl)c1I
inactive: [1] 18.4% | [2] -5.2% | [3] 30.1% | [4] 2.95% | [5] 12.6% | [6] 10.4%

COC(=O)c1ccc(C(=O)O)cc1
inactive: [1] 5.35% | [2] -2.65% | [3] -8.15% | [4] -6.55% | [5] 0.65% | [6] -6.5%
